The record followed here is publication PMC7862700, “An all-to-all approach to the identification of sequence-specific readers for epigenetic DNA modifications on cytosine”.

What all share (assay): DAPPL (digital affinity profiling via proximity ligation, sequencing); 10 mM Tris-HCl pH 7.5, 50 mM NaCl, 1 mM DTT, 4% glycerol, room temperature, 30 min; GST-TFs on glutathione beads, 16-mer random dsDNA library, 0.1% formaldehyde crosslink after washing; high values mean tight binding
In one assay the target is T1, FEV (Homo sapiens, UniProt Q99581 1-238).
T1 sequence: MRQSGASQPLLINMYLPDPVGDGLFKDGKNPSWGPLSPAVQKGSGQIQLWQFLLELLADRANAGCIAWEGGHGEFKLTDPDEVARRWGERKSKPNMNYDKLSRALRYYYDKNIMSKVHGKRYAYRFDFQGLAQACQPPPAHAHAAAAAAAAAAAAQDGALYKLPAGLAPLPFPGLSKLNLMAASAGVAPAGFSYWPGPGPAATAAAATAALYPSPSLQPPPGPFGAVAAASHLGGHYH
The note with it: protein: recombinant; tags: N-terminal GST; dsDNA, one strand shown. Put shortly: (§1)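 In yeast, human transcription factors were expressed with a GST fusion, then pulled down on glutathione beads and given DNA barcodes. Pooled with a tag-only sample, they were exposed to 200 nmole of a 16-mer random double-stranded DNA library (Tris/NaCl/DTT/glycerol buffer, room temperature, 30 min), washed, crosslinked with 0.1% formaldehyde, proximity-ligated using BsaI/T4 ligase for 1 h at 37 °C, PCR-amplified and read on an Illumina NextSeq500. Each hexamer's frequency of reads for a factor, divided by the matching frequency for the tag-only sample, gives the binding signal.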

The next assay has as its target ETV5 (Homo sapiens, UniProt P41161 1-510). The note with it: protein: recombinant; tags: N-terminal GST; dsDNA, one strand shown. Put shortly:
as §1

The next assay addresses HSF1 (Homo sapiens, UniProt Q00613 1-529). The settings on record: protein: recombinant; tags: N-terminal GST; chain copies: 3; dsDNA, one strand shown. The gist of the method:
as §1

A further assay deals with T2, SPIC (Homo sapiens, UniProt Q8N5J4 1-248).
T2 sequence: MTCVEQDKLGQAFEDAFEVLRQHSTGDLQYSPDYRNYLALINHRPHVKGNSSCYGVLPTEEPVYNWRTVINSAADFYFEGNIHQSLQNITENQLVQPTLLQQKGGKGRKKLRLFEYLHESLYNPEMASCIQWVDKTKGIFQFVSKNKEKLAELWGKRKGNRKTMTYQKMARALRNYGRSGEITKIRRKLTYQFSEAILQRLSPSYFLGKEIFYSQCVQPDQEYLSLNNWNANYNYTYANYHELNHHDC
The note with it: protein: recombinant; tags: N-terminal GST; dsDNA, one strand shown. The gist of the method:
as §1

A further assay has as its target ELF4 (Homo sapiens, UniProt Q99607 1-663). The note with it: protein: recombinant; tags: N-terminal GST; dsDNA, one strand shown. Put shortly: as §1
Another assay addresses T3, ELK4 (Homo sapiens, UniProt P28324-2 1-405).
T3 sequence: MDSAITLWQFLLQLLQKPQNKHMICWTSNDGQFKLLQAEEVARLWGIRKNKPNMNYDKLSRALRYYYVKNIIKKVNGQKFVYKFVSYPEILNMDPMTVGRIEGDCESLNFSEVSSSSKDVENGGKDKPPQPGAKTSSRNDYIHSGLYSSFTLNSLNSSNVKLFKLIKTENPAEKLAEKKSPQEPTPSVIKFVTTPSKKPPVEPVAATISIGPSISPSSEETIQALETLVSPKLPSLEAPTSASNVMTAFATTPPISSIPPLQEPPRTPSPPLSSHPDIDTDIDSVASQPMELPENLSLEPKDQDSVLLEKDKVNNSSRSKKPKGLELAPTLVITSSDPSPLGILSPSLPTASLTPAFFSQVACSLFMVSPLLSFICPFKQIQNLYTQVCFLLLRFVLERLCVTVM
The settings on record: protein: recombinant; tags: N-terminal GST; dsDNA, one strand shown. Put shortly: as §1

A further assay deals with T4, ETV2 (Homo sapiens, UniProt O00321 1-342).
T4 sequence: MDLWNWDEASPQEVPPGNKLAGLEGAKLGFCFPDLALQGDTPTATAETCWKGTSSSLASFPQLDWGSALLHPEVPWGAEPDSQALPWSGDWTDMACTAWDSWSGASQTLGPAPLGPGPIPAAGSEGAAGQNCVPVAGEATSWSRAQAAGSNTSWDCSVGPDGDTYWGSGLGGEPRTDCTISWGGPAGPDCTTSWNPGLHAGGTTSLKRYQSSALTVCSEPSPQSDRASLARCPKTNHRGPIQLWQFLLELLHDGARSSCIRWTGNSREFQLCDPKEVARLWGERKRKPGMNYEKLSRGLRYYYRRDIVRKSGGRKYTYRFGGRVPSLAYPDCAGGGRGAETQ
The settings on record: protein: recombinant; tags: N-terminal GST; dsDNA, one strand shown. Put shortly: as §1

For the next assay, the target named is T5, ELF3 (Homo sapiens, UniProt P78545 1-371).
T5 sequence: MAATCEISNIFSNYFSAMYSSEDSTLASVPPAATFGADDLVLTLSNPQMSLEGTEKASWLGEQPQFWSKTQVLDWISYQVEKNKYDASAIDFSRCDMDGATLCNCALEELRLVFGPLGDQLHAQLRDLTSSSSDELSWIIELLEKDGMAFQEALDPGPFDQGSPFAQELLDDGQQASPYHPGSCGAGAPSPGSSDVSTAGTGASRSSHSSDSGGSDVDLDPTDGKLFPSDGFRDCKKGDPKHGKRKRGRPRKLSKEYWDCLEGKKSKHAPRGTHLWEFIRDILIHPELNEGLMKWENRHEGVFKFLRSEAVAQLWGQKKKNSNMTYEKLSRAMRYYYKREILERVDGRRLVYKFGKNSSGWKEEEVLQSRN
The settings on record: protein: recombinant; tags: N-terminal GST; dsDNA, one strand shown. The gist of the method:
as §1

The next assay deals with CRX (Homo sapiens, UniProt O43186 1-299). The settings on record: protein: recombinant; tags: N-terminal GST; dsDNA, one strand shown. Put shortly:
as §1

A further assay has as its target ETV1 (Homo sapiens, UniProt P50549 1-477). The note with it: protein: recombinant; tags: N-terminal GST; dsDNA, one strand shown. The gist of the method:
as §1

Another assay deals with T6, ERF (Homo sapiens, UniProt P50548 1-548).
T6 sequence: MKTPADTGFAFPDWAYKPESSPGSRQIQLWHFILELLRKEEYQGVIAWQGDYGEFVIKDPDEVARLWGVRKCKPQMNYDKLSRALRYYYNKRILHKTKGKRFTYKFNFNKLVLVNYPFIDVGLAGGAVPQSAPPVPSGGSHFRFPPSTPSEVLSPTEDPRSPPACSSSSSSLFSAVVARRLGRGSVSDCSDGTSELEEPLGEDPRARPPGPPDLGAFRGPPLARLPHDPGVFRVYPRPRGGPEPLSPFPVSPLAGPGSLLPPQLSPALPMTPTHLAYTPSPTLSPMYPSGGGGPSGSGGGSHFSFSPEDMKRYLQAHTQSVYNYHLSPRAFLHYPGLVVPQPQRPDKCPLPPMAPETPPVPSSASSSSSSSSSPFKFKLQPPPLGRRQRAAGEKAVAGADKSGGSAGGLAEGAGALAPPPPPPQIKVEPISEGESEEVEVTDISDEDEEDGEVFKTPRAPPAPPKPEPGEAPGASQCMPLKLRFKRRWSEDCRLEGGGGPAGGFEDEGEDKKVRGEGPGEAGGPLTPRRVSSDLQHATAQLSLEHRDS
The settings on record: protein: recombinant; tags: N-terminal GST; dsDNA, one strand shown. Put shortly:
as §1

A further assay deals with T7, ETV3L (Homo sapiens, UniProt Q6ZN32 1-361).
T7 sequence: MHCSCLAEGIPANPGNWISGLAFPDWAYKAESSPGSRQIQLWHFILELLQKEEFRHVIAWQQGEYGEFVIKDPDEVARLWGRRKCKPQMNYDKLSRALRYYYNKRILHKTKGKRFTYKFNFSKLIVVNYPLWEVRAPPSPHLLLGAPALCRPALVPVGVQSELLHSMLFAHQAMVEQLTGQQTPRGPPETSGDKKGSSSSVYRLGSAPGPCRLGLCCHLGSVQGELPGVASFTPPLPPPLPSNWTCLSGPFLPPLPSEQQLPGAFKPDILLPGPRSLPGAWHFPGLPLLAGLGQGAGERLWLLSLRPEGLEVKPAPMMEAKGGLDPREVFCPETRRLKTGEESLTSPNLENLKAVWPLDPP
The note with it: protein: recombinant; tags: N-terminal GST; dsDNA, one strand shown. Put shortly: as §1

The next assay has as its target T8, ETS2 (Homo sapiens, UniProt P15036 1-469).
T8 sequence: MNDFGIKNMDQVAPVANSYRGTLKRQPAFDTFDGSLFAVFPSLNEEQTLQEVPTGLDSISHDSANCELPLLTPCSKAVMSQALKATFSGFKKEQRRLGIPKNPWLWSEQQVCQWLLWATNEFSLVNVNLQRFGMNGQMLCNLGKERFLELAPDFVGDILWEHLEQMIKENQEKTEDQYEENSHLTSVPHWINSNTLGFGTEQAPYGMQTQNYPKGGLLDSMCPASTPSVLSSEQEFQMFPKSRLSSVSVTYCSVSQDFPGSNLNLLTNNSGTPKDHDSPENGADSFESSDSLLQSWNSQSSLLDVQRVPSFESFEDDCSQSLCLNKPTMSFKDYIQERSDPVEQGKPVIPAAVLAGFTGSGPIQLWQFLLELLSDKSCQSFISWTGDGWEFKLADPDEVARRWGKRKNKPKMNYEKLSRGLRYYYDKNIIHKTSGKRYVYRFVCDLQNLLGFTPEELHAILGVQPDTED
The settings on record: protein: recombinant; tags: N-terminal GST; dsDNA, one strand shown. Put shortly: as §1

The target of the next assay is T9, SPDEF (Homo sapiens, UniProt O95238 1-335).
T9 sequence: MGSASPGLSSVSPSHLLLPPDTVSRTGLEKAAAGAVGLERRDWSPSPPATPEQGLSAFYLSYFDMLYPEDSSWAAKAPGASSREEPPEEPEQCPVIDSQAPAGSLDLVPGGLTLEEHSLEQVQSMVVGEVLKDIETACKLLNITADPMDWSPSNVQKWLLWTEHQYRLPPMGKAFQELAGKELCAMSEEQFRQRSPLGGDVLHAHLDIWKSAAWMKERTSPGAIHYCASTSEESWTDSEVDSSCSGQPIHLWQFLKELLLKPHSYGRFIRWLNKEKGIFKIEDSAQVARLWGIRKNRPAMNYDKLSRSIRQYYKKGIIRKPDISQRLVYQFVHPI
The note with it: protein: recombinant; tags: N-terminal GST; dsDNA, one strand shown. Put shortly:
as §1

Another assay has as its target T10, ETV7 (Homo sapiens, UniProt Q9Y603 1-341).
T10 sequence: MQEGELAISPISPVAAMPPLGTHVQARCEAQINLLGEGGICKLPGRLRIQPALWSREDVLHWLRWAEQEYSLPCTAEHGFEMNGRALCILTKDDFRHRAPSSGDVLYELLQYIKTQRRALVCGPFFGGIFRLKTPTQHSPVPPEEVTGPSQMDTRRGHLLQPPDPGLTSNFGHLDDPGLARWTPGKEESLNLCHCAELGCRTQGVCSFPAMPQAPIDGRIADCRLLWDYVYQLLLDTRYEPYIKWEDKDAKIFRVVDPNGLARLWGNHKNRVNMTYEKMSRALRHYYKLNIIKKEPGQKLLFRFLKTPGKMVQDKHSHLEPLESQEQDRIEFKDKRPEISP
The note with it: protein: recombinant; tags: N-terminal GST; dsDNA, one strand shown. Put shortly: as §1

Another assay has as its target T11, ELF5 (Homo sapiens, UniProt Q9UKW6-2 1-255).
T11 sequence: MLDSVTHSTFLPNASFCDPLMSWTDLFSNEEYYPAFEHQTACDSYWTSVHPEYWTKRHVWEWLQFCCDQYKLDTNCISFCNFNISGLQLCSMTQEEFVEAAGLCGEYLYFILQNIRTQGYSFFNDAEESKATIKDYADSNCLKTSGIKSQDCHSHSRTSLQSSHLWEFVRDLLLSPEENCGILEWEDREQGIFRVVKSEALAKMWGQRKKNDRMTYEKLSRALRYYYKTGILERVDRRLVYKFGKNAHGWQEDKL
The settings on record: protein: recombinant; tags: N-terminal GST; dsDNA, one strand shown. The gist of the method: as §1

The next assay addresses T12, ETV3 (Homo sapiens, UniProt P41162-2 1-143).
T12 sequence: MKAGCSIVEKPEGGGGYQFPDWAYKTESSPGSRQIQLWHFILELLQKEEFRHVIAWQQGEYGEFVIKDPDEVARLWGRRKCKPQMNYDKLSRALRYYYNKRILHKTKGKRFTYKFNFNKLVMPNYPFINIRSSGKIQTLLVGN
The settings on record: protein: recombinant; tags: N-terminal GST; dsDNA, one strand shown. Put shortly:
as §1

The target of a further assay is ETV6 (Homo sapiens, UniProt P41212 1-452). The settings on record: protein: recombinant; tags: N-terminal GST; dsDNA, one strand shown. Put shortly: as §1
Sequence of ETV6 (P41212 whole entry): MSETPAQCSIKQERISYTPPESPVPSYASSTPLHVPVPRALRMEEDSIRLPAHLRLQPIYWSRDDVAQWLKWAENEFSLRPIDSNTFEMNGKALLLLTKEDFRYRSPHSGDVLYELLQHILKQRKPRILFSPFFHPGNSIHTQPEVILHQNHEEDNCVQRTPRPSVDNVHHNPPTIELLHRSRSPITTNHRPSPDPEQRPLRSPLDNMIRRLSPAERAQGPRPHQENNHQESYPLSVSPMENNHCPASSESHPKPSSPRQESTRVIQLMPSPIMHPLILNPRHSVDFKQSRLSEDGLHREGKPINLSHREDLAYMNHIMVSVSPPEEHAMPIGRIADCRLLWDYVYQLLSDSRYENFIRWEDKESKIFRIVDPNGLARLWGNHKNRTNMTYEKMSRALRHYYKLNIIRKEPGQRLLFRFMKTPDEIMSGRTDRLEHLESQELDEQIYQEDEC

Sequence of HSF1 (Q00613 whole entry): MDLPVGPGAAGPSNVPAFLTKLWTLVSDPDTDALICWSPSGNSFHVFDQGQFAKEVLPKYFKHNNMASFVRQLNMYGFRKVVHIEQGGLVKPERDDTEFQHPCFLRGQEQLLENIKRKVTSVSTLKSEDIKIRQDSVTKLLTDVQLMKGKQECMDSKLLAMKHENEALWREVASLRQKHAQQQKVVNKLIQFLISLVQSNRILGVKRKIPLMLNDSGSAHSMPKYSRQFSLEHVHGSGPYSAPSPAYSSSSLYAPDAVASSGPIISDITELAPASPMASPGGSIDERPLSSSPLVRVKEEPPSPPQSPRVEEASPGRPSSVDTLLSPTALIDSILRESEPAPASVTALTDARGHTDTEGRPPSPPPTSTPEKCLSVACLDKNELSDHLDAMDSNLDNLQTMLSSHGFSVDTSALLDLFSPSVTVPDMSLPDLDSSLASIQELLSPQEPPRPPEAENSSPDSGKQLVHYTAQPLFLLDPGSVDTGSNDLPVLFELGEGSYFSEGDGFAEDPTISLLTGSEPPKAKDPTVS
Sequence of ELF4 (Q99607 whole entry): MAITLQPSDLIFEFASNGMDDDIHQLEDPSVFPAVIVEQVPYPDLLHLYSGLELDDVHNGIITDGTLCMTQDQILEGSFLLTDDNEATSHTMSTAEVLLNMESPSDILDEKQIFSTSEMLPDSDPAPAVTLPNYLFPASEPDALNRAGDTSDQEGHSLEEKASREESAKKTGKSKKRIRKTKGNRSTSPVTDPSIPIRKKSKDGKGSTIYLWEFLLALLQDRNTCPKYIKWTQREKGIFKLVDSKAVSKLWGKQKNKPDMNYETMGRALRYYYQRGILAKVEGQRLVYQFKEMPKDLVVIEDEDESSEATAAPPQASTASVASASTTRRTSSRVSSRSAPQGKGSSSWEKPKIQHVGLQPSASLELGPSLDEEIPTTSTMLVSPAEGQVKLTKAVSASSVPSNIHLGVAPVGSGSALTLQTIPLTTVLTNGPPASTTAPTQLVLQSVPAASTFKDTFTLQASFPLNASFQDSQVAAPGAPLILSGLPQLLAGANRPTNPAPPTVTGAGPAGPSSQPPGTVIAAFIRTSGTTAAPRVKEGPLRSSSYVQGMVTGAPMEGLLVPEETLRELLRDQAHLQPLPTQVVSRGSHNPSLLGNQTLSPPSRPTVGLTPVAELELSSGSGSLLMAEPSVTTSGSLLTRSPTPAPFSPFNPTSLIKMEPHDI
Sequence of ETV1 (P50549 whole entry): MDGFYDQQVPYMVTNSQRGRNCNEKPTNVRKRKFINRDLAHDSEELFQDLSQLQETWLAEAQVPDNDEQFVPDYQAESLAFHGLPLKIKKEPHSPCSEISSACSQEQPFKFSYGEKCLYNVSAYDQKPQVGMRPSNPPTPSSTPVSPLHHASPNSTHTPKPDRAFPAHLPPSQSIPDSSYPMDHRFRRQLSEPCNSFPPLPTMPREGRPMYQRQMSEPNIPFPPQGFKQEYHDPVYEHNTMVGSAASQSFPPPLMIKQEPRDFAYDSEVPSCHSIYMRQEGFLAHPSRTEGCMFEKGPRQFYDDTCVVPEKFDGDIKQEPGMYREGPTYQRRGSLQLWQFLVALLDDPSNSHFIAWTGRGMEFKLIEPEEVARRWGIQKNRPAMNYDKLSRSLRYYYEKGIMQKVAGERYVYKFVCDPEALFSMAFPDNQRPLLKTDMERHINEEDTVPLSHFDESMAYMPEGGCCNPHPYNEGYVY
Sequence of ETV5 (P41161 whole entry): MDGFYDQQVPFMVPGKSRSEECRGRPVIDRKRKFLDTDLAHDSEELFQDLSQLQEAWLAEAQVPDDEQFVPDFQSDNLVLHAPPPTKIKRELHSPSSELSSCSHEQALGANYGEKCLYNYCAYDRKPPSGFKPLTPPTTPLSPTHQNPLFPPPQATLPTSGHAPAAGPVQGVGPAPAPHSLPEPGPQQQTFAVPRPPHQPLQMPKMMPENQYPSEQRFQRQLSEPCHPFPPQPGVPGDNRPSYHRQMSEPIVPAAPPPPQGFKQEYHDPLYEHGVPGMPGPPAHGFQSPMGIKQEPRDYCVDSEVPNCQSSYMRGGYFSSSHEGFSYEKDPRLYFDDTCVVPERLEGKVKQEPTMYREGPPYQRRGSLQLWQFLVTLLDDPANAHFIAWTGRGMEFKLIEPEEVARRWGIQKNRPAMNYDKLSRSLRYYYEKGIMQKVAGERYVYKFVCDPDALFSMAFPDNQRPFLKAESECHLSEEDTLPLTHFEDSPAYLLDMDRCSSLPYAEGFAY
Sequence of CRX (O43186 whole entry): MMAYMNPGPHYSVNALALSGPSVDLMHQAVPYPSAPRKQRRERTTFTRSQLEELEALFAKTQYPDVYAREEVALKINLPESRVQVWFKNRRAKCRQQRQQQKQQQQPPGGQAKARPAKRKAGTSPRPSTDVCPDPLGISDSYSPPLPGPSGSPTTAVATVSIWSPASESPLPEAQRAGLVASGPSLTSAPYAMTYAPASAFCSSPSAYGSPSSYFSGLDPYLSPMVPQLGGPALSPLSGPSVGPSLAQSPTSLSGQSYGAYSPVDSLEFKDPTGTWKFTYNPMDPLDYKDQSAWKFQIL

For ATCGCC, the binding signal with FEV is 1.24 fold enrichment (6-mer frequency, TF over GST control); with ETV5, 1.23 fold enrichment (6-mer frequency, TF over GST control); in the assay with HSF1, 1.28 fold enrichment (6-mer frequency, TF over GST control); with SPIC, 1.31 fold enrichment (6-mer frequency, TF over GST control); in the assay with ELF4, 1.24 fold enrichment (6-mer frequency, TF over GST control); in the assay with ELK4, 1.28 fold enrichment (6-mer frequency, TF over GST control). The binding signal with ETV2 is 1.2 fold enrichment (6-mer frequency, TF over GST control); with ELF3 it was 1.12 fold enrichment (6-mer frequency, TF over GST control); with CRX, 1.4 fold enrichment (6-mer frequency, TF over GST control); in the assay with ETV1, 1.32 fold enrichment (6-mer frequency, TF over GST control); in the assay with ERF, 1.27 fold enrichment (6-mer frequency, TF over GST control); in the assay with ETV3L, 1.32 fold enrichment (6-mer frequency, TF over GST control). The binding signal is 1.3 fold enrichment (6-mer frequency, TF over GST control) with ETS2; 1.12 fold enrichment (6-mer frequency, TF over GST control) with SPDEF; 1.03 fold enrichment (6-mer frequency, TF over GST control) with ETV7; 1.25 fold enrichment (6-mer frequency, TF over GST control) with ELF5; 1.14 fold enrichment (6-mer frequency, TF over GST control) with ETV3; 1.28 fold enrichment (6-mer frequency, TF over GST control) in the assay with ETV6.
